Results from PubChem BioAssay AID504332 (National Center for Advancing Translational Sciences (NCATS), 2011).
Screen size: about 350,000 compounds; about 31,000 (8.9%) were called active. Roughly 15% stayed inconclusive and do not appear here. This is one part of a sample in which actives are shown more often than they occur. A number with no mark means an inactive call. Calls follow the shape of the dose curve; as a rule, active = well fitted inhibition curve with a large enough effect; inconclusive = small, poorly fitted or top-dose-only effect; inactive = no such curve, though single readings can be large or run the other way.

target: Histone-lysine N-methyltransferase EHMT2 (Homo sapiens) (UniProt Q96KQ7); test: qHTS Assay for Inhibitors of Histone Lysine Methyltransferase G9a; conditions: G9a H3K9 monomethylation, AlphaScreen, 2 h; series mostly up to 59 µM; activity, negative = inhibition: at the top concentration; also: nearly all actives have a fitted effect of over 75% in size
Summary of the method: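 Signal arises when biotinylated H3K9 peptide, once monomethylated, bridges streptavidin donor and antibody-captured acceptor beads. Enzyme at 20 nM was preincubated 15 min with test compounds; peptide 500 nM and SAM 20 uM then reacted for 2 h.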
% is scaled to controls: 0 for no effect and ±100 for the full control effect; potency is read from the fitted curve at half-maximal effect.

Sequence of Histone-lysine N-methyltransferase EHMT2 (Homo sapiens) (Q96KQ7 913-1193 limits assumed): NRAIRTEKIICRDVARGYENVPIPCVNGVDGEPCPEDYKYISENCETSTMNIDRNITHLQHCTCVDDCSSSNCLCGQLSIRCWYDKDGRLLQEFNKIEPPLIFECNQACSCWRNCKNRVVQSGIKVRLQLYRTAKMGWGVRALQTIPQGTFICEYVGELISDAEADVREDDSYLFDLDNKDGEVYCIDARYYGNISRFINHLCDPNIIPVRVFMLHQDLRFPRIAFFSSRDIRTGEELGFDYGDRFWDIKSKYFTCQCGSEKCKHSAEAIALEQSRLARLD

Structure (SMILES) | Potency | activity, negative = inhibition
CC(OC(=O)C1CC(=O)N(Cc2ccccc2)C1)C(=O)Nc1ccccc1[N+](=O)[O-] (stereo unspecified) | 56.2 µM (active) | –
Fc1ccccc1OCCCCn1cncn1 | – | -3.44%
CCOC(=O)c1sc2nc(C)[nH]c(=O)c2c1C | – | 14.5%
Cc1ccc(F)cc1NC(=O)c1ccc2c(c1)OCO2 | – | -5.61% [at 12.7 µM]
COc1ccc(Nc2cc(Cl)ccc2C(=O)O)cn1 | 2.24 µM (active) | –
Cc1ccc(N/C=C/C(=O)c2ccccc2)cc1C | – | -10.2%
O=C(CSc1cccc[n+]1[O-])c1ccc(-c2ccccc2)cc1 | 3.55 µM (active) | –
CC(C(=O)Nc1ccc(O)c(C(=O)O)c1)N1C(=O)/C(=C/c2cccs2)SC1=S (stereo unspecified) | 35.5 µM (active) | –
COc1ccc(NS(=O)(=O)c2ccc(NC(=S)NC(=O)CC(C)C)cc2)cc1 | – | -29.8% [at 12.7 µM]
COc1ccc(CCNS(=O)(=O)c2cccc([N+](=O)[O-])c2)cc1 | – | -4.51% [at 102 µM]
Cc1ccsc1C(=O)OCC(=O)Nc1cccc(F)c1 | – | 19.6% [at 12.7 µM]
Cc1ccc(C2CCN(C(=O)c3cnn(-c4ccccc4Cl)c3C3CCN(C(=O)OC(C)(C)C)CC3)C2)cc1 (stereo unspecified) | – | -43.6%
Cc1ccccc1CNC(=O)c1cccc(NC(=O)c2nsc3ccccc23)c1 | – | -1.82%
O=C(Nc1ccccc1N1CCCC1)c1ccc(F)c(S(=O)(=O)N2CCOCC2)c1 | – | -5.62% [at 0.501 µM]
CCc1ccccc1NC(=O)N1CCC2(CC1)Oc1ccccc1C(=O)N2Cc1ccccc1F | – | -23.1%
Cc1cc(NC(=O)CSc2ncc(C(=O)Nc3ccc(Cl)cc3)c(=O)n2C)no1 | – | 2.93%
C=CCC(NC(=O)Cc1ccccc1)C(=O)NCCC (stereo unspecified) | – | 5.83% [at 0.501 µM]
Cc1cccc(-n2cnc(C(=O)NNC(=S)Nc3ccccc3)c2)n1 | 28.2 µM (active) | –
CCCc1ccc(OCC(=O)NNC(=S)NC(=O)c2ccco2)cc1 | 2.24 µM (active) | –
CCN1C(=O)[C@H]2[C@@H](c3ccc(-c4ccc(F)cc4)cc3)N[C@@](Cc3ccccc3)(C(=O)OC)[C@H]2C1=O | – | 15.2% [at 2.33 µM]
COc1cccc(OC)c1C(=O)NC(=S)NCc1ccco1 | – | -48.7% [at 102 µM]
O=C(NCCc1ccccc1)C1CCN(S(=O)(=O)c2ccc(Br)s2)CC1 | – | 2.02% [at 102 µM]
O=C1CCN(CCCc2ccccc2)CCN1CCO | – | -2.88% [at 102 µM]
O=C(N/N=C/c1ccc(O)c2ccccc12)c1cccnc1 | – | 17.3% [at 102 µM]

Structure (SMILES) | Potency | activity, negative = inhibition
O=C(Nc1ccc(C(=O)NCc2ccccc2Cl)cc1)C1=CSCCO1 | – | 13.9%
COc1ccc(OC)c(S(=O)(=O)N2CCCC(C(=O)N3CCC(C(N)=O)CC3)C2)c1 (stereo unspecified) | – | 0.506% [at 102 µM]
COCc1c(C(=O)OCC(=O)Nc2ccc(OC(F)F)cc2)oc2ccccc12 | – | -14.1% [at 12.7 µM]
C#CCOc1ccccc1/C=C1/C(=O)ON=C1C | inactive | –
COc1ccccc1C1/C(=C(/O)c2ccc(OC(C)C)cc2)C(=O)C(=O)N1c1cc(C)on1 (stereo unspecified) | 1.26 µM (active) | –
Cc1cc(NC(=O)Cn2nc(C(F)(F)F)c3c2CCCC3)no1 | – | 2.94%
COc1ccccc1OCCCn1c(-c2ccc(Cl)cc2)nc2ccccc2c1=O | – | 1.97%
CCCCC(CC)CNC(=O)C(=O)C1C(=O)Nc2ccccc21 (stereo unspecified) | 44.7 µM (active) | –
O=C(NCCN1CCOCC1)c1ccc2c(c1)ncn2C1CCCC1 | – | -47.7% [at 102 µM]
COc1ccc(-c2csc3ncnc(N4CCN(S(=O)(=O)c5cccc(F)c5)CC4)c23)cc1 | – | -11.1% [at 2.33 µM]
Nc1nc(SCC(=O)NNc2c(Cl)cc(Cl)cc2Cl)n[nH]1 | 10 µM (active) | –
O=C(NCCN1CCOCC1)c1ccc(/C=C2\Sc3ccccc3N(Cc3ccc(F)cc3)C2=O)cc1 | 28.2 µM (active) | –
C/C(=N\NC(=O)CC(C)C)c1c(C(F)(F)F)[nH]n(-c2nc3ccccc3s2)c1=O | – | -30.7% [at 102 µM]
CCCN1CN=C(NS(=O)(=O)c2ccc(NC(C)=O)cc2)NC1 | – | 0.281%
Cc1nnc(SCC(=O)Nc2cccc(N)c2)n1-c1ccccc1 | – | 10.8% [at 102 µM]
CCOc1ccc(-n2c(SCC(=O)Nc3ccc(OC)cc3)nc3sc4c(c3c2=O)CCN(C)C4)cc1 | 39.8 µM (active) | –
Cc1cc2nc(NC(=O)c3ccc(S(=O)(=O)N4CCOCC4)cc3)sc2cc1C | – | -1.89%
O=C(COC(=O)c1ccc2ncsc2c1)Nc1ccc(Cl)cc1 | – | -43.9% [at 12.7 µM]
COc1ccc(NC(=O)c2cnc(Nc3ccc(C)c(Cl)c3)c3ccccc23)cc1OC | – | 3.97%
Cc1ccc(CNC(=O)c2c(-c3ccccc3)noc2C)cc1 | – | -6.57% [at 102 µM]
O=C(NNC(=O)c1cc(S(=O)(=O)N2CCCCC2)ccc1Cl)c1ccccc1O | – | 36.2% [at 12.7 µM]
CC1(C)Cc2ccccc2-c2[nH]c(=S)[nH]c(=O)c21 | 10 µM (active) | –
CC(C)Cn1c(N)c(C(=O)NCc2cccs2)c2nc3ccccc3nc21 | – | 93.7%
COC(=O)c1ccccc1NC(=O)c1cnn(-c2ccc(F)cc2)c1-n1cccc1 | – | -2.86%

Structure (SMILES) | Potency | activity, negative = inhibition
COc1ccccc1C(=O)NCC(=O)OCC(=O)Nc1nnc(-c2ccccc2)o1 | – | 17.3% [at 12.7 µM]
N#Cc1cnn2cc(CCN3CCOCC3)c(-c3ccc(F)cc3)nc12 | – | 5.85% [at 102 µM]
COc1ccc(Cn2ccn(CC(=O)Nc3cc(C)ccc3C)c(=O)c2=O)cc1 | – | -6.02%
O=C(c1cccc(Cl)c1)N1CCN(CCc2ccncc2)CC1 | – | 1.83%
O=C(NCCc1c[nH]c2ccccc12)c1cccc(Br)c1 | – | 0.2% [at 2.33 µM]
O=C(c1ccc(Cn2cc([N+](=O)[O-])cn2)o1)N1CCCC1 | – | 14.9% [at 102 µM]
CC1CCCC(NC(=O)c2cc(S(=O)(=O)N3CCCCC3)ccc2Cl)C1C (stereo unspecified) | – | 12.6% [at 12.7 µM]
Cc1nc(C)c(C(=O)Nc2cccc(C)c2C)o1 | 44.7 µM (active) | –
S=c1[nH]nc(Nc2ccccc2)s1 | 1.12 µM (active) | –
CC(=O)Nc1cccc(C(=O)OCC(=O)c2ccc3c(c2)OCO3)c1 | – | -29% [at 102 µM]
O=S(=O)(c1ccc(F)cc1)N1CCN(Cc2ccccc2C(F)(F)F)CC1 | 10 µM (active) | –
CC(=O)NC12CC3CC(C1)CC(C(=O)N1CCN(S(=O)(=O)c4cccs4)CC1)(C3)C2 | – | 5.2% [at 12.7 µM]
COc1ccccc1NC(=O)C(C)OC(=O)c1ccc(-n2cnnn2)cc1 (stereo unspecified) | – | -8.77% [at 102 µM]
O=C(CSc1nc(Nc2ccc(F)c(F)c2)c2ccccc2n1)c1ccc(Cl)cc1 | – | 3.17%
COc1ccc(C(=O)N2CCN(c3ccc(C(C)=O)cc3F)CC2)cc1S(=O)(=O)NC1CC1 | – | 15.5% [at 2.33 µM]
C(=N/N1CCN(c2ccccc2)CC1)/c1cccs1 | 10 µM (active) | –
CCCNC(=O)c1ccc(Cn2c(SCC(N)=O)nc3ccccc3c2=O)cc1 | – | 2.19%
Cc1ccc(-c2nn3c(=O)cc(CN4CCN(S(=O)(=O)c5ccc(Cl)cc5)CC4)nc3s2)cc1 | – | 7.37%
CCOC(=O)C1CCCN(C(=O)c2ccc3c(c2)sc2nc(-c4ccc(CC)cc4)cn23)C1 (stereo unspecified) | – | -3.51%
CC(C)NC(=O)CSc1ccccc1C(=O)NCc1ccc2c(c1)OCO2 | – | 9.25% [at 102 µM]
CN(C)CCOC1c2ccccc2-c2ccccc21 | 22.4 µM (active) | –
O=C(OCC(=O)N1CCOCC1)c1ccc2ccccc2c1 | – | 0.153%
COc1cccc(C(=O)Nc2ccc(-c3cc(C(F)(F)F)nn3-c3ccccc3)cc2)c1 | – | 10.9%
O=C(COC(=O)c1cccc(Cl)c1)Nc1ccc2[nH]c(=O)[nH]c2c1 | – | 10.7% [at 2.33 µM]

Structure (SMILES) | Potency | activity, negative = inhibition
CCC(c1nnnn1Cc1ccco1)N(Cc1cc2cc(OC)ccc2[nH]c1=O)C1CCCCC1 (stereo unspecified) | 3.16 µM (active) | –
Cn1c(CCC(=O)Nc2ccccc2F)nnc1SCC(=O)Nc1ccccc1Cl | – | 1.22% [at 102 µM]
CCOC(=O)c1cc(NC(=O)c2ccc(F)cc2)c(=O)n2c1oc1ccccc12 | – | -36%
O=C(CCNS(=O)(=O)c1ccccc1C(F)(F)F)NCc1ccc2c(c1)OCO2 | – | 0.774%
CSc1nccc(NC(=O)c2ccc(C(C)(C)C)cc2)n1 | – | 15.8% [at 0.501 µM]
O=S(=O)(O)c1nc2ccccc2n1Cc1ccc(Cl)cc1Cl | – | -19.1%
Nc1ccn(CC(=O)N2CCN(c3ccccn3)CC2)c(=O)n1 | – | -0.804% [at 0.501 µM]
Cc1cccc(S(=O)(=O)c2cn(Cc3ccccc3)c3cc(N4CCOCC4)c(F)cc3c2=O)c1 | – | -2.93%
CCOc1ccc(N(CC(=O)NCC2CCCO2)S(=O)(=O)c2ccc(C)cc2)cc1 (stereo unspecified) | 50.1 µM (active) | –
COc1ccc(C(=O)Nc2ccccc2C(=O)N/N=C/c2ccc(O)c(OC)c2)cc1 | – | -4.54% [at 2.33 µM]
Cc1ccccc1C(OCC(O)CN1CCCCC1CCO)c1ccccc1 (stereo unspecified) | – | -22.8% [at 102 µM]
CCCn1ccc2c(OCC(=O)NCc3ccc(F)cc3)cccc2c1=O | – | 0.876%
O=C1CCC([N+](=O)[O-])C(c2ccccc2Br)N1 (stereo unspecified) | – | 22.3% [at 102 µM]
Cc1ccc(NC(=S)NC2CCCC2)cc1 | – | 23.8% [at 0.501 µM]
Cc1ccc(Cn2c(C)c3cnn(CC(=O)NCc4ccccc4)c(=O)c3c2C)cc1 | – | -9.83%
CCCCCc1c(C)nc(N2CCN(Cc3ccc4c(c3)OCO4)CC2)[nH]c1=O | – | 30.4% [at 102 µM]
Cc1cccc(-c2nc(Nc3ccc(O)cc3)c3ccccc3n2)c1 | – | 9.03% [at 12.7 µM]
COc1ccc(S(=O)(=O)N2CCOC23CCN(S(=O)(=O)c2ccc([N+](=O)[O-])cc2)CC3)cc1 | – | -2.42% [at 0.501 µM]
Cc1ccc(OCCC(=O)Nc2ccc(S(=O)(=O)Nc3nccs3)cc2)cc1 | – | 15% [at 12.7 µM]
Cn1c(-c2ccc(F)cc2)cc2onc(-c3ccccc3Cl)c2c1=O | – | 20.7% [at 2.33 µM]
O=C(CSc1nnnn1C1CCCC1)N1CCCCC1 | – | -8.4% [at 102 µM]
C/C(=N\NC(=O)c1cccnc1)c1ccc(-c2ccccc2)cc1 | – | 3.29% [at 102 µM]
CCN(CC(=O)Nc1c(F)cccc1F)C(=O)C1CCC1 | – | -3.45% [at 102 µM]
Cc1ccc2oc(=O)c3cnn(CC(=O)N4CCN(c5cccc(Cl)c5)CC4)c3c2c1 | – | -0.798%
